Here are results for 38 compounds from PubChem BioAssay (EPA / NIEHS).

Each structure is given as a SMILES string. The source made the active and inactive calls. The calls were made as follows: active = hit-call score of the fitted dose curve at least 0.9, where 1 is the maximum; inactive = score below 0.9.

The assay can be described thus: ATG_CMV_CIS: Attagene CIS-FACTORIAL HepG2 Assay for human CMV (Internal Marker) (AID 2282928).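 Also: endpoint acts as a background internal control marker rather than a target.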 The settings on record: HepG2 CMV promoter reporter, transcription factor profiling; actives raise or lower the signal. Put shortly: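 CMV internal-marker background readout in transiently transfected HepG2 cells bearing cis-regulated reporter units. Reporter mRNA is measured 24 h after dosing by RT-PCR and capillary electrophoresis, with bidirectional fitting against DMSO.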
For the compound `CCOC(=O)CC(C)O` (stereo not drawn), the compound was called inactive.

As for `CCCC(=O)OCCc1ccccc1`, the compound was classed as inactive. Same read-out and setting: for `CC1(C)O[C@@H]2[C@@H](CO[C@@]3(COS(N)(=O)=O)OC(C)(C)O[C@@H]23)O1` the value was “inactive”; for `[Cl][Au]([Cl])[Cl]`, “inactive”; for `CCCCCC(C=O)=Cc1ccccc1`, “inactive”. On the same count and under the same terms, as for `C=CC(C)C#N` (stereo not drawn), the entry is “inactive”. The AC50 is the concentration at which the activity in the assay is half-maximal. For `C[C@H]1O[C@@H](O[C@H]2[C@@H](O)C[C@H](O[C@H]3[C@@H](O)C[C@H](O[C@H]4CC[C@@]5(C)[C@H](CC[C@@H]6[C@@H]5C[C@@H](O)[C@]5(C)[C@@H](C7=CC(=O)OC7)CC[C@]65O)C4)O[C@@H]3C)O[C@@H]2C)C[C@H](O)[C@@H]1O`, the AC50 was 2.56 µM (active). In the case of `ClC(c1ccccc1)(c1ccccc1)c1ccccc1`, the result was inactive. As to `O=c1c(O)c(-c2ccc(O)cc2)oc2cc(O)cc(O)c12`, the AC50 is 9.22 µM (active). For `CN1CCOCC1`, the outcome was inactive.

Turning to `CC/C=C\CC/C=C/CO`, the result was inactive. The same measure, in the same setting: for `CS(=O)(=O)c1ccc(C2=C(c3ccccc3)C(=O)OC2)cc1` the value was “inactive”. With `CC1C2CC(CC2C2CCCC(O)C2)C1(C)C` (stereo not drawn), the result was inactive. As for `COC(=O)Nc1ccc(Cl)c(Cl)c1`, the AC50 was 24 µM (active). Consider `CC(O)C1CCCCC1` (stereo not drawn), for which the compound was called inactive. In the case of `Oc1c(Cl)cc(Cl)c(Cl)c1Cc1c(O)c(Cl)cc(Cl)c1Cl`, the AC50 is 11.1 µM (active). As to `N#Cc1ccc(CC(=O)c2cccc(C(F)(F)F)c2)cc1`, the compound was classed as inactive.

Consider `COS(=O)(=O)O`, for which the compound was classed as inactive.

For `CCCCCCOC(=O)CCC`, the compound was classed as inactive.

As to `COC(C)(C)CCCC(C)CC=O` (stereo not drawn), the outcome was inactive.

Turning to `CSCCC=O`, the compound was classed as inactive. On to `Brc1ccc(Br)c(Br)c1`, for which the call was inactive. The same measure, in the same setting: for `Cc1cc(C)nc(NS(=O)(=O)c2ccc(N)cc2)n1` the value was “inactive”; for `CCOCCOCCOCC`, “inactive”; for `C=C1C[C@]23C[C@@]1(O)CC[C@H]2[C@@]12C=C[C@H](O)[C@@](C)(C(=O)O1)[C@H]2[C@@H]3C(=O)O`, “inactive”. Same read-out and setting: as for `OCc1cccc(Oc2ccccc2)c1`, the entry is “inactive”; as for `C=CCN(CC=C)CC=C`, “inactive”; as for `CC(C)(N=C=O)c1cccc(C(C)(C)N=C=O)c1`, “inactive”. Still for that read-out and setting: as for `C[Si]1(C)O[Si](C)(C)O[Si](C)(C)O1`, the entry is “inactive”; as for `CCOc1ccccc1O`, “inactive”. In the case of `Cc1cc(=O)oc2cc(N(C)C)ccc12`, the AC50 was 46.7 µM (active). Take `CCCCOCC`: the call was inactive.

For `C1CCCCC1`, the compound was classed as inactive.

Turning to `CC1=CC[C@@]23C[C@@H]1C(C)(C)[C@@H]2CC[C@H]3C`, the call was inactive. Same read-out and setting: for `O=C1NC2NC(=O)NC2N1` (stereo not drawn) the value was “inactive”; for `Nc1ccc(NCCO)c([N+](=O)[O-])c1`, “inactive”. Same read-out and setting: as for `CC(C)(CO)[C@@H](O)C(=O)NCCC(=O)O`, the entry is “inactive”; as for `C[Si](C)(C)O[Si](C)(C)C`, “inactive”.
